The structures appear in SMILES notation. Inconclusive results are not listed. Unmarked numbers belong to inactive results. Calls of active or inactive are those of the source. The call rests on the fitted dose curve; in most records, active means well fitted inhibition curve with a large enough effect; inconclusive means small, poorly fitted or top-dose-only effect; inactive means flat fitted curve, though single readings scatter.

The nature of assay [1]: qHTS profiling for inhibitors of Plasmodium falciparum proliferation (AID 504749). Further: nearly all actives have a fitted effect of over 60% in size.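 On activity, negative = inhibition: 0% = DMSO vehicle and full inhibition = artemisinin control.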 The settings on record: P. falciparum in erythrocytes, SYBR Green DNA, 72 h. In a few lines: (§1)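 Parasite proliferation within erythrocytes, 72 h exposure. Endpoint: SYBR Green I fluorescence after overnight lysis at room temperature. Controls: 0.29 uM artemisinin, DMSO.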
A further assay relates to 3D7. The description is as above. To be noted: P. falciparum in erythrocytes, SYBR Green DNA, 72 h; series mostly up to 28.7 µM. The gist of the method:
as §1

The subject of another assay is 7G8. Described as above. To be noted: P. falciparum in erythrocytes, SYBR Green DNA, 72 h; series mostly up to 28.7 µM. In a few lines:
as §1

The next assay has as its system AA1029. The assay is described as above. The settings on record: P. falciparum in erythrocytes, SYBR Green DNA, 72 h; series mostly up to 28.7 µM. In a few lines: as §1
For the next assay, the system named is AS120. The assay is described as above. The settings on record: P. falciparum in erythrocytes, SYBR Green DNA, 72 h; series mostly up to 28.7 µM. In a few lines:
as §1

Another assay has as its system ATS189. Described as above. The settings on record: P. falciparum in erythrocytes, SYBR Green DNA, 72 h; series mostly up to 28.7 µM. The gist of the method: as §1
The test system of another assay is ATS95. The assay is described as above. The settings on record: P. falciparum in erythrocytes, SYBR Green DNA, 72 h; series mostly up to 28.7 µM. The gist of the method:
as §1

Setting [2] is: at 12.8 µM (top of the series), parasite line A.
[3] abbreviates: at 12.8 µM (top of the series), parasite line B.
The mark [4] stands for this setting: at 28.7 µM (top of the series), parasite line A.
Where [5] appears, read: at 28.7 µM (top of the series), parasite line B.
Potency means the concentration at half of the fitted maximal effect.

Take `CCN(CC)C(=O)N1CCN(C)CC1`: the activity, negative = inhibition is 5.24% in assay [1] (setting [2]) and 18.6% in assay [1] (setting [3]). Besides, the Potency result in the assay on 3D7, in the assay on 7G8, in the assay on AA1029, with AS120, in the assay on ATS189 and in the assay with ATS95 was “inactive” throughout.

For `CC(=O)Oc1ccc(C(c2ccc(OC(C)=O)cc2)c2ccccn2)cc1`, the values for the activity, negative = inhibition in assay [1] (setting [4]) and in assay [1] (setting [5]) were 0.325% and 3.02%, respectively. The Potency entry in the assay with 3D7, with 7G8, in the assay with AA1029, in the assay on AS120, in the assay with ATS189 and in the assay on ATS95 was “inactive” throughout.

`COc1cc2c(cc1OC)C(C(C(=O)N(CCc1ccc(OC)c(OC)c1OC)CCc1ccc(OC)c(OC)c1OC)c1ccccc1)=NCC2` (configuration not stated): the activity, negative = inhibition was 14.8% in assay [1] (setting [4]) and -1.99% in assay [1] (setting [5]). Besides, the Potency is 4.47 µM (active) in the assay on 3D7, 0.316 µM (active) with 7G8, 2.51 µM (active) in the assay on AA1029 and 3.55 µM (active) with ATS95. Moreover, the Potency entry in the assay on AS120 and in the assay with ATS189 was “inactive” throughout.

Consider `NC(=NCCCCCCN=C(N)/N=C(\N)Nc1ccc(Cl)cc1)/N=C(\N)Nc1ccc(Cl)cc1`, for which the Potency in assay [1] (parasite line A) is 3.16 µM (active); in assay [1] (parasite line B), 3.98 µM (active); in the assay on 3D7 it was 1.41 µM (active); in the assay on 7G8 it was 0.251 µM (active); in the assay with AA1029, 1 µM (active); in the assay on AS120 it was 1.26 µM (active). The Potency in the assay on ATS189 is 1.78 µM (active); in the assay with ATS95 it was 2 µM (active).

With `CCCCCC=CCC=CCCCCCCCC(=O)OCC`, the activity, negative = inhibition in assay [1] (setting [4]) was 1.14%; in assay [1] (setting [5]), 2.81%. Besides, the Potency entry in the assay with 3D7, in the assay with 7G8, in the assay on AA1029, in the assay on AS120, in the assay on ATS189 and in the assay on ATS95 was “inactive” each time.

For the compound `CC(O)(P(=O)(O)O)P(=O)(O)O`, the activity, negative = inhibition is 10.5% in assay [1] (setting [4]) and 4.89% in assay [1] (setting [5]). Also, the Potency result with 3D7, with 7G8, in the assay with AA1029, in the assay with AS120, in the assay with ATS189 and in the assay on ATS95 was “inactive” in each case.

For `CC(C)COC(=O)OCN1C(=O)CN(CCN2CC(=O)N(COC(=O)OCC(C)C)C(=O)C2)CC1=O`, the activity, negative = inhibition is 4.43% in assay [1] (setting [4]) and 8.61% in assay [1] (setting [5]). For the same compound, the Potency result in the assay on 3D7, in the assay on 7G8, in the assay with AA1029, with AS120, with ATS189 and with ATS95 was “inactive” in each case.

`NC(CO)(CO)CO`: the activity, negative = inhibition in assay [1] (setting [4]) was 6.7%; in assay [1] (setting [5]), -0.553%. Also, the Potency result with 3D7, in the assay on 7G8, in the assay on AA1029, in the assay on AS120, in the assay on ATS189 and in the assay with ATS95 was “inactive” in each case.

Regarding `COc1ccc(/C=C/C(=O)c2ccc(OC)cc2OC)cc1`, the Potency is 3.16 µM (active) in assay [1] (parasite line A); 8.91 µM (active) in assay [1] (parasite line B); 10 µM (active) in the assay with 3D7; 5.01 µM (active) with 7G8; 6.31 µM (active) with AA1029; 8.91 µM (active) in the assay on AS120. Besides, the Potency in the assay with ATS189 is 5.62 µM (active); in the assay with ATS95, 11.2 µM (active).

Regarding `Cc1ccc(C(=O)C(C)CN2CCCCC2)cc1` (configuration not stated), the activity, negative = inhibition is 1.87% in assay [1] (setting [4]) and 6.22% in assay [1] (setting [5]). Also, the Potency entry with 3D7, with AA1029, in the assay with AS120 and in the assay on ATS95 was “inactive” in each case. Also, the Potency with 7G8 is 11.2 µM (active).

Consider `COCc1c(C(C)C)nc(C(C)C)c(/C=C/[C@@H](O)C[C@@H](O)CC(=O)O)c1-c1ccc(F)cc1`, for which the activity, negative = inhibition in assay [1] (setting [4]) was -9.49%; in assay [1] (setting [5]), -12.9%. For the same compound, the Potency entry with 3D7, in the assay with AA1029, with AS120, in the assay on ATS189 and with ATS95 was “inactive” in each case.

Consider `CN(C)CCCOc1nn(Cc2ccccc2)c2ccccc12`, for which the values for the activity, negative = inhibition in assay [1] (setting [2]) and in assay [1] (setting [3]) were -0.403% and -0.662%, respectively. Also, the Potency result in the assay with 3D7 and in the assay on AS120 was “inactive” throughout.

For the compound `CCCCC1=NC2(CCCC2)C(=O)N1Cc1ccc(-c2ccccc2-c2nn[nH]n2)cc1`, the activity, negative = inhibition in assay [1] (setting [4]) is -0.908%; in assay [1] (setting [5]), -26.5%. Moreover, the Potency entry with 3D7, in the assay with AA1029, in the assay with AS120 and in the assay on ATS189 was “inactive” in each case.

On to `CCN1CCCC1=O`, for which the activity, negative = inhibition in assay [1] (setting [4]) was 3.13%; in assay [1] (setting [5]), 11.2%. Further, the Potency result in the assay on 3D7, in the assay with AA1029, in the assay on AS120, with ATS189 and with ATS95 was “inactive” each time.

Consider `CNCCC(Oc1ccccc1C)c1ccccc1` (configuration not stated), for which the activity, negative = inhibition in assay [1] (setting [4]) is 4.27%; in assay [1] (setting [5]), 4.69%. The Potency result in the assay on 3D7, in the assay on ATS189 and with ATS95 was “inactive” in each case.

`Oc1ccc(Cl)cc1Sc1cc(Cl)ccc1O`: the activity, negative = inhibition in assay [1] (setting [4]) is 0.98%; in assay [1] (setting [5]) it was -24.8%. Also, the Potency result with 3D7, in the assay with AA1029, with ATS189 and in the assay with ATS95 was “inactive” in each case. Further, the Potency with 7G8 is 12.6 µM (active).

Consider `Cc1c(C)n(Cc2ccccc2)c2ccc(C(=O)OCCN(C)C)cc12`, for which the figures for the activity, negative = inhibition in assay [1] (setting [4]) and in assay [1] (setting [5]) were 11.1% and -2.16%, respectively. For the same compound, the Potency entry in the assay on 3D7, in the assay on AA1029, with AS120, in the assay on ATS189 and in the assay on ATS95 was “inactive” in each case.
